5 molecules from PubChem BioAssay (NCATS) can be followed below.

Test [1] is described as follows: AP1 Signaling Pathway (AID 357; active means well fitted curve in either direction with a large enough effect, not every such curve was filed as active;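 further: ME-180 reporter cells stimulated with EGF at its EC50 level; on the % scale 0 is the no-effect control and ±100 the full control effect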). The method, boiled down: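 Read-out was the 460nm/530nm emission ratio (excitation 405nm) after CCF4 loading for 2.5 hours at room temperature. Cells carried an AP-1-driven beta-lactamase reporter, were stimulated with EC50 EGF plus compound for 5 hours, and AC50 values came from titrations.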
The target of test [2] is Cytochrome P450 1A2 (Homo sapiens) (UniProt P05177). Description: p450-cyp1a2 (AID 410; calls by dose curve;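 further: -100% = full effect of reference inhibitor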). The method, boiled down: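 20nM CYP1A2, 100uM Luciferin-ME (=Km), 100mM KPO4; cpd 10 min RT; +NADPH regen, 60 min RT; stop/detect 20 min; luminescence. Normalized to furafylline 57 uM = full inhibition.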
Chain of Cytochrome P450 1A2 (Homo sapiens) (P05177 whole entry, looked up): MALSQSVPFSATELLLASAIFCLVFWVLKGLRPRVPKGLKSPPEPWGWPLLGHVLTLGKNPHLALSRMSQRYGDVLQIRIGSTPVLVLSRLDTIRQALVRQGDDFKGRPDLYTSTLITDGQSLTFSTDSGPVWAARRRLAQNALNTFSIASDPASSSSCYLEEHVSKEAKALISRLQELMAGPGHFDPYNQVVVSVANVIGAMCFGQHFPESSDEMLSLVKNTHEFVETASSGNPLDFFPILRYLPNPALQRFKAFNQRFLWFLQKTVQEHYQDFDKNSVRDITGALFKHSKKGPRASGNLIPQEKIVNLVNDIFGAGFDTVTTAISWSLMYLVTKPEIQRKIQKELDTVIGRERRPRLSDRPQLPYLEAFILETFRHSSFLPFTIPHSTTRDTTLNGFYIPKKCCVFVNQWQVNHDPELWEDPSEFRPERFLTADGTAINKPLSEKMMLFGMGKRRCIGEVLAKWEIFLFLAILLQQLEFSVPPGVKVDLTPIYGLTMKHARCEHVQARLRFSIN
Test [3] can be described thus: NFAT Signaling Pathway (AID 444; active means well fitted curve in either direction with a large enough effect, not every such curve was filed as active;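 further: carbachol stimulus at about its EC50 of 1 µM final; on the % scale 0 is the no-effect control and ±100 the full control effect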). The conditions noted are these: Jurkat NFAT-bla M1, carbachol, beta-lactamase ratio, 5 h; at 17.2 µM (top of the series) unless noted. The method, boiled down: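 Read-out: CCF4 FRET ratio (460 nm/530 nm) after 1 h RT dye loading, used for %activity and AC50 from titration series. Cells: Jurkat NFAT-β-lactamase/M1 line, treated with compound plus 1 uM carbachol for 5 h, 37 °C.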

Test [4] in a line: Stat Signaling Pathway (AID 446; active means well fitted curve in either direction with a large enough effect, not every such curve was filed as active;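 further: ME-180 cervical cancer cells given 40 pM IL-6 alongside compound; SIE-controlled beta-lactamase reporter measured as 460/530 nm FRET emission ratio; on the % scale 0 is the no-effect control and ±100 the full control effect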). The method, boiled down: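 Overnight-plated ME-180 cells bearing a STAT Inducible Element beta-lactamase reporter; 5 h co-exposure to compound and 40 pM IL-6; values normalized to 300 pM IL-6 and 125 nM JAK inhibitor controls.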
The target of test [5] is Glucocorticoid receptor (Homo sapiens) (UniProt P04150). Description: GR-GFP Redistribution (AID 450;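 active means compounds whose dose series gives a full or clear partial fitted curve of increased nuclear translocation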; further: potency means the concentration at half of the fitted maximal effect). The note with it: U2OS GR-GFP nuclear translocation, laser cytometry, 2 h.
Chain of Glucocorticoid receptor (Homo sapiens) (P04150 whole entry, looked up): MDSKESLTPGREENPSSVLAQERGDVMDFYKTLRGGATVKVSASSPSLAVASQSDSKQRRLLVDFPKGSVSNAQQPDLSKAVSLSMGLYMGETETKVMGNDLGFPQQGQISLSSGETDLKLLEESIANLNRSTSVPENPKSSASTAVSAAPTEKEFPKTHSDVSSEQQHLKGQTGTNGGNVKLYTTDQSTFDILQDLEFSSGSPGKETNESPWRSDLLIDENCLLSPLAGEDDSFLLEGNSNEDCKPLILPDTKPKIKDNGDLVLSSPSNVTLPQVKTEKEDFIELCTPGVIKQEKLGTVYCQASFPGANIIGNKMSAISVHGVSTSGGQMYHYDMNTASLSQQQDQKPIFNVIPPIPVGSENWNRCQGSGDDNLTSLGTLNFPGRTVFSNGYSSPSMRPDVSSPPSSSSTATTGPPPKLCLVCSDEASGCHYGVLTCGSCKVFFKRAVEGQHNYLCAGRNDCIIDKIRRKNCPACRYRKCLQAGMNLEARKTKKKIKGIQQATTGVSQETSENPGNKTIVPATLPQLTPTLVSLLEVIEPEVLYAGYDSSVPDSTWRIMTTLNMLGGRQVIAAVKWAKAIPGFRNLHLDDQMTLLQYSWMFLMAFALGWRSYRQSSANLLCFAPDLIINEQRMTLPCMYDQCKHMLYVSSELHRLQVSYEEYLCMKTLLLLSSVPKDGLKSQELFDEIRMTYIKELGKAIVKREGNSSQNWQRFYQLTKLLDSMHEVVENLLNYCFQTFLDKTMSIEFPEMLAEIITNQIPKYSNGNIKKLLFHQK
Test [6] has the same target. Description: GR-EFC Redistribution (AID 451; calls by dose curve; further: potency means the concentration at half of the fitted maximal effect). The note with it: CHO-K1 GR-EFC translocation, beta-gal luminescence, 2 h. In outline:
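Translocation of GR-ED fusion to nuclear EA restores b-gal, read by luminescence after 1 h room-temperature detection. Engineered CHO-K1 biosensor cells, 1,000/well, exposed 2 h at 37 C to titrations up to 46 uM final.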

Test [7] addresses Mitogen-activated protein kinase 10 (Mus musculus) (UniProt Q61831). Description: JNK3 AlphaScreen Assay (AID 530; active means well fitted curve in either direction with a large enough effect, not every such curve was filed as active;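 further: kinase came from lysate of stimulated human HepG2 cells; signal reports phosphorylation of biotinylated GST-cJun 1-79 at Ser73 with 10 µM ATP; on the % scale 0 is the no-effect control and ±100 the full control effect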). The method, boiled down:
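Kinase buffer: 20 mM Tris-HCl pH 7.6, 10 mM MgCl2, 1 mM DTT, 0.1 mM Na3VO4, 0.01% Tween-20; ATP 10 uM. Substrate biotin-GST-cJun(1-79), enzyme from activated HepG2 lysates. Detection by Ser73 phospho-antibody AlphaScreen.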
Background: Bead proximity is the source of the signal in Alpha formats.

Test [8] concerns the target 3',5'-cyclic-AMP phosphodiesterase 4B (Homo sapiens) (UniProt Q07343). Description: qHTS Assay for Inhibitors of PDE-IV (AID 607; active means well fitted activation curve with a large enough effect in the main read-out, with a control signal flat, not every such curve was filed as active; further: % of control where 0% means no effect). In outline: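 Live HEK293 cells with a modified cyclic nucleotide-gated (CNG) channel report intracellular cAMP via membrane-potential dye fluorescence (ex 535/em 590 nm). Endogenous PDE-IV was targeted. Compounds were tested at up to 22.9 uM final; RO 20-1724 100 uM served as control.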
A general note: qHTS replaces the single test concentration by a dilution series.

A short description of test [9]: qHTS Assay for Lipid Storage Modulators (AID 1519; calls by dose curve). The note with it: Drosophila S3 cells, BODIPY lipid droplet/cell ratio, laser cytometry, cells loaded with oleic acid; for activity change, negative = inhibition: at 25.7 µM (top of the series). The method, boiled down: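 Cells seeded at 5,000 per well were treated with compounds over a concentration series and loaded with oleic acid (400 uM, as added). Lipid droplet fluorescence (488 nm excitation, 500-530 nm channel) was read by laser-scanning cytometry and normalized to 20 uM Triacsin C.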

Test [10] can be described thus: S16 Schwann cell viability assay (CellTiter-Glo assay) (AID 624031).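 Further: native untransfected S16 rat Schwann cells; cellular ATP luminescence as a viability measure; plate controls were DMSO-treated cells for no effect and cell-free wells for full effect; nearly all actives have a fitted effect of over 70% in size.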 The method, boiled down:
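Parental S16 cells, 24 h compound, 37 °C. ATP-luminescence viability; DMSO = 0% activity, empty wells as reference; curves classified by fit quality and efficacy.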
For orientation: Cellular ATP, detected with luciferase, serves as a proxy for viable cell number.

A short description of test [11]: S16 Schwann cell PMP22 intronic element firefly luciferase assay (AID 624032).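 Further: plate controls were DMSO for no effect and PTC124 positive control mean for full effect; nearly all actives have a fitted effect of over 30% in size.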 In outline:
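Luciferase reporter of PMP22 intronic-element expression in stably transfected S16 rat Schwann cells, read by ONE-Glo luminescence after 24 h compound exposure at 37 C. Activity scaled between DMSO (0%) and positive-control PTC124; concentration-effect curves quality-classified.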

Test [12] can be described thus: qHTS profiling for inhibitors of Plasmodium falciparum proliferation (AID 504749).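 Further: 0% = DMSO vehicle and full inhibition = artemisinin control; nearly all actives have a fitted effect of over 60% in size.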 The conditions noted are these: P. falciparum in erythrocytes, SYBR Green DNA, 72 h. In outline: (§1)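 In a 72 h erythrocytic culture (37 C, humidified, 5% CO2) at 2.5% hematocrit and 0.3% starting parasitemia, compounds were tested; SYBR Green I in detergent lysis buffer stained parasite DNA overnight.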

A further test concerns 3D7. The description is as above. The note with it: P. falciparum in erythrocytes, SYBR Green DNA, 72 h; series mostly up to 12.8 µM. In outline:
as §1

The next test relates to AS120. Described as above. The note with it: P. falciparum in erythrocytes, SYBR Green DNA, 72 h; series mostly up to 12.8 µM. In outline: as §1
The next test deals with ATS189. The test is described as above. The conditions noted are these: P. falciparum in erythrocytes, SYBR Green DNA, 72 h; series mostly up to 12.8 µM. In outline: as §1
The next test relates to CP217. The description is as above. The conditions noted are these: P. falciparum in erythrocytes, SYBR Green DNA, 72 h; series mostly up to 12.8 µM. In outline: as §1
In a further test the test system is CP247. The test is described as above. The note with it: P. falciparum in erythrocytes, SYBR Green DNA, 72 h; series mostly up to 12.8 µM. In outline: as §1
A further test concerns CP250. The test is described as above. The note with it: P. falciparum in erythrocytes, SYBR Green DNA, 72 h; series mostly up to 12.8 µM. In outline: as §1
The subject of the next test is SC27B. The test is described as above. The conditions noted are these: P. falciparum in erythrocytes, SYBR Green DNA, 72 h; series mostly up to 12.8 µM. In outline:
as §1

The target in test [13] is Ubiquitin carboxyl-terminal hydrolase 1 (Homo sapiens) (UniProt O94782). Description: Inhibitors of USP1/UAF1: Pilot qHTS (AID 504865).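 Further: rhodamine fluorescence freed from ubiquitin-rhodamine substrate followed over time; top concentration of the series differs between compounds; on the % scale 0 is the no-effect control and ±100 the full control effect; nearly all actives have a fitted effect of over 35% in size.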 In outline: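 1nM USP1/UAF1 + cpd, 15 min RT; start w/ Ub-Rho 150nM final; kinetic FL 480/540 nm, 6 reads q60 s. Buffer 50mM HEPES pH 7.8, 0.5mM EDTA, 1mM TCEP, 0.01% Tween-20, 0.1 mg/ml BSA.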
Chain of Ubiquitin carboxyl-terminal hydrolase 1 (Homo sapiens) (O94782 whole entry, looked up): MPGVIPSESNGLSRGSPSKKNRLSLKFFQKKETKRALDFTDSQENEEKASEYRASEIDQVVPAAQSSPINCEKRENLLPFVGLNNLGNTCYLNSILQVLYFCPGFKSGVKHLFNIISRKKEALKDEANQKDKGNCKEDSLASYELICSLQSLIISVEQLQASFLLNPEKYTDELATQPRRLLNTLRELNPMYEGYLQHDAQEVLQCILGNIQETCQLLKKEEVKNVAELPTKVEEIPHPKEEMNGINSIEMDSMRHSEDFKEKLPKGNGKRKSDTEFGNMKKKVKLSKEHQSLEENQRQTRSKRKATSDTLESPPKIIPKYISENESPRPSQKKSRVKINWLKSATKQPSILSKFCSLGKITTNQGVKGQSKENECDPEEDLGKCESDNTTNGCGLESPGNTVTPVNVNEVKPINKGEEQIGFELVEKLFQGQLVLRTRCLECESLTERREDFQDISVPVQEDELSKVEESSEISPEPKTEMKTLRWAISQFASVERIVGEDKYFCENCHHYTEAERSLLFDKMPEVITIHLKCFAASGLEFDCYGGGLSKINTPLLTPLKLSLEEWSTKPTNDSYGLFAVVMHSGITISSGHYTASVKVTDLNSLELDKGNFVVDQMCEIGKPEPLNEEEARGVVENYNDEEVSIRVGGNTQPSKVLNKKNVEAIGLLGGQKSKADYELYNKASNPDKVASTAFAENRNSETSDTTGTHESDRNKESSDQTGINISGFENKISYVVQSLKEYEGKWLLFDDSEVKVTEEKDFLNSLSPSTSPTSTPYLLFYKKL
Setting [14] is: measured here: cell count channel max response.
Where [15] appears, read: measured here: lipid channel max response.
Where [16] appears, read: at 12.8 µM (top of the series), parasite line A.
Where [17] appears, read: at 12.8 µM (top of the series), parasite line B.

Inconclusive results are not listed. The source made the active and inactive calls. Unless noted, the call rests on the fitted dose curve; in most records, active means well fitted curve in the direction sought with a large enough effect; inconclusive means small, poorly fitted or top-dose-only effect, or another doubt; inactive means no such curve, though single readings can be large; an effect the other way counts as inactive or inconclusive.

Chain of 3',5'-cyclic-AMP phosphodiesterase 4B (Homo sapiens) (Q07343 whole entry, looked up): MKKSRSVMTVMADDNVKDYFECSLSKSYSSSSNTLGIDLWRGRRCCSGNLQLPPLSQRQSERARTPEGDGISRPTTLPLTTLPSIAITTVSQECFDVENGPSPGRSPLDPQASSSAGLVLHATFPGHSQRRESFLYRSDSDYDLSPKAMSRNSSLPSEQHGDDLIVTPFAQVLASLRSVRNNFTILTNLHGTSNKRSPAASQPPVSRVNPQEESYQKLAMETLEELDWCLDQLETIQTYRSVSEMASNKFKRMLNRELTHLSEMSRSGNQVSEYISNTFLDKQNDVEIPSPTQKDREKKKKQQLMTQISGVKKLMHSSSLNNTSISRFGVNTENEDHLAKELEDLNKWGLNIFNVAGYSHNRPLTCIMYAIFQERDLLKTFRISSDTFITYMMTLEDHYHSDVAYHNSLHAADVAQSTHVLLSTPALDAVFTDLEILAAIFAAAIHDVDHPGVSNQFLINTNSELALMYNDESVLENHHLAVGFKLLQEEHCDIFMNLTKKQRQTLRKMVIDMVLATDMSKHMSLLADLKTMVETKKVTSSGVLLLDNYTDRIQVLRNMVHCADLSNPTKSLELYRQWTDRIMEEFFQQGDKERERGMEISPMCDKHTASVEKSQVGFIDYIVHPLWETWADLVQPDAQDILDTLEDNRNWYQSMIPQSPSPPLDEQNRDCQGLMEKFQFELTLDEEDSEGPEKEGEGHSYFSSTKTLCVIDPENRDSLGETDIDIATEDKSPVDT

On to `O=C(NC[C@@H](O)CO)c1c(I)c(C(=O)NC[C@@H](O)CO)c(I)c(N(CCO)C(=O)CO)c1I`, for which the outcome in test [1], in [4], in test [8] and in test [10] was inactive. For the same molecule, the Potency entry (in test [2]; in test [7]; in test [11]; in the test with 3D7; in the test on AS120; with ATS189) was “inactive” throughout. For the same molecule, the Potency result in the test with CP217, in the test on CP247, with CP250 and in the test with SC27B was “inactive” each time. For the same molecule, the activity change, negative = inhibition is -8.22% (inactive) in [3] and -2.29% (inactive) in [9]. For the same molecule, the Potency in test [5] and in test [6] was > 20.6 µM (inactive) each time. The max response in test [9] (setting [14]) was -1.01%; in [9] (setting [15]), -0.682%. Moreover, the activity, negative = inhibition in test [12] (setting [16]) was 7.51% (inactive); in test [12] (setting [17]), 8.28% (inactive).

Turning to `COc1cc2nc(N3CCN(C(=O)[C@@H]4CCCO4)CC3)nc(N)c2cc1OC`, the molecule was called inactive in test [1], in test [4], in test [8] and in test [10]. For the same molecule, the Potency result (in test [2]; in [7]; in test [13]; in [11]; in the test on 3D7; in the test with AS120) was “inactive” each time. The Potency result in the test with ATS189, with CP217, in the test on CP247, in the test on CP250 and in the test on SC27B was “inactive” throughout. The activity change, negative = inhibition in test [3] is 12.6% (inactive); in test [9], 2.61% (inactive). In addition, the Potency in [5] and in [6] was > 20.6 µM (inactive) in each case. The max response in test [9] (setting [14]) is -3.95%; in [9] (setting [15]), -0.955%. In addition, the activity, negative = inhibition is 10.8% (inactive) in [12] (at 28.7 µM (top of the series), parasite line A) and 8.54% (inactive) in test [12] (at 28.7 µM (top of the series), parasite line B).

For the molecule `CCC(=O)O[C@@H]1[C@H](C)O[C@H](O[C@H]2[C@@H](N(C)C)[C@H](O)[C@@H](O[C@@H]3[C@@H](CC=O)C[C@@H](C)[C@@H](O)/C=C\C=C/C[C@@H](C)OC(=O)C[C@@H](OC(=O)CC)[C@H]3OC)O[C@H]2C)C[C@]1(C)O`, the outcome in [1], in test [4], in [8] and in test [10] was inactive. Moreover, the Potency entry (in test [2]; in [7]; in [11]; in the test with 3D7; with AS120; with ATS189) was “inactive” throughout. Besides, the Potency result in the test with CP217, in the test with CP247, in the test with CP250 and in the test with SC27B was “inactive” in each case. Moreover, the figures for the activity change, negative = inhibition in test [3] and in test [9] were 3.96% (inactive) and -0.346% (inactive), respectively. Moreover, the Potency in test [5] and in test [6] was > 20.6 µM (inactive) in each case. The values for the max response in test [9] (setting [14]) and in test [9] (setting [15]) were -5.96% and -6.47%, respectively. Besides, the values for the activity, negative = inhibition in [12] (setting [16]) and in test [12] (setting [17]) were -18.8% (inactive) and -28.9% (inactive), respectively.

Consider `C=CCSC[C@@H]1Nc2cc(Cl)c(S(N)(=O)=O)cc2S(=O)(=O)N1`, for which the call in test [1], in test [4] and in test [8] was inactive. Further, the Potency result in [2], in [7] and in test [13] was “inactive” in each case. Further, the activity change, negative = inhibition is -2.73% (inactive) in test [3] and -0.966% (inactive) in [9]. The Potency in test [5] and in [6] was > 20.6 µM (inactive) throughout. For the same molecule, the max response in [9] (setting [14]) was -24.3%; in test [9] (setting [15]) it was -22.1%.

On to `CC(C)(C)NC[C@H](O)COc1cccc2c1CCC(=O)N2`, for which the outcome in test [1], in test [4], in test [8] and in test [10] was inactive. For the same molecule, the Potency result (in test [2]; in test [7]; in [13]; in the test on 3D7; in the test with AS120; in the test with ATS189) was “inactive” each time. Moreover, the Potency entry in the test with CP217, in the test with CP247, in the test with CP250 and in the test on SC27B was “inactive” throughout. Besides, the activity change, negative = inhibition in test [3] is -6.75% (inactive); in [9] it was -0.554% (inactive). The Potency in [5] and in [6] was > 20.6 µM (inactive) in each case. For the same molecule, the results for the max response in [9] (setting [14]) and in test [9] (setting [15]) were -2.13% and -1.05%, respectively. Also, the activity, negative = inhibition in test [12] (setting [16]) was 7.75% (inactive); in test [12] (setting [17]), -1.3% (inactive).
